What all share (experiment): NCI-60 one-dose screen, 48 h (100 = growth as untreated, 0 = no growth, -100 = all killed)
The subject of assay [1] is HCT-15 colon. The note with it: 10 µM unless noted.
In assay [2] the test system is HT29 colon. The following applies: 10 µM unless noted.
Assay [3] deals with SNB-75 CNS. The note with it: 10 µM unless noted.
Assay [4] concerns SNB-19 CNS. The note with it: 10 µM unless noted.
For assay [5], the system named is PC-3 prostate. The note with it: 10 µM unless noted.
Assay [6] relates to SK-MEL-5 melanoma. The note with it: 10 µM unless noted.
Assay [7] relates to UACC-62 melanoma. The following applies: 10 µM unless noted.
Assay [8] relates to LOX IMVI melanoma. The note with it: 10 µM.
Assay [9] relates to SK-MEL-28 melanoma. The following applies: 10 µM unless noted.
Assay [10] concerns SK-MEL-2 melanoma. The following applies: 10 µM unless noted.
Assay [11] has as its system SN12C renal. The note with it: 10 µM unless noted.
Assay [12] relates to UO-31 renal. The following applies: 10 µM unless noted.
The subject of assay [13] is TK-10 renal. The following applies: 10 µM unless noted.
In assay [14] the test system is ACHN renal. The note with it: 10 µM unless noted.
The subject of assay [15] is CAKI-1 renal. The following applies: 10 µM unless noted.
In assay [16] the test system is A498 renal. The following applies: 10 µM unless noted.
The subject of assay [17] is CCRF-CEM leukemia. The note with it: 10 µM unless noted.
In assay [18] the test system is MOLT-4 leukemia. The following applies: 10 µM unless noted.
The subject of assay [19] is EKVX NSCLC. The note with it: 10 µM unless noted.
Assay [20] has as its system U251 CNS. The note with it: 10 µM unless noted.

This passage reports growth results from PubChem BioAssay (NCI).

This is part of a sample that, as a whole, favours compounds with a hit. Of some 83,000 tested, about 20% had one in any assay.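 Plates (96-well) were seeded with cells, treated with compound at one concentration, and incubated for 48 hours before percent growth was determined.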 A number with no mark means an inactive call. The source made the active and inactive calls. Rule for the calls: active = growth percent below 10; inactive = the rest.

With `C=CC1=NC(C)(C)CC(C)O1` (configuration not stated), the growth is 98.9% in assay [1]; 106% in assay [2]; 72% in assay [3]; 99.5% in assay [4]; 102% in [5]; 105% in [6]. Besides, the growth in assay [7] was 100%; in assay [8], 98.4%; in assay [9], 96.6%; in [10], 112%; in assay [11], 99.2%; in [12] it was 111%. For the same molecule, the growth in assay [13] is 106%; in assay [14], 101%; in assay [15] it was 114%; in [16], 98.3%; in assay [17] it was 95.7%; in assay [18], 98.5%.

As to `C[n+]1cc2cc3c(cc2c2ccccc21)OCO3`, the growth in assay [1] was 97.2%; in assay [2], 63%; in [3], 22.5%; in assay [4], 16.1%; in assay [5], 51.6%; in assay [6], 43.1%. Also, the growth was 72.7% in assay [7]; 63.2% in [8]; 45.6% in [9]; 9.45% (active) in [11]; 72% in [12]; 92.8% in assay [13]. The growth is 106% in assay [14], 72.8% in assay [16], 57.5% in [17] and 12.4% in [18].

For `CCOC(=O)Nc1nccs1`, the growth was 104% in assay [1]; 100% in assay [2]; 111% in assay [3]; 111% in assay [4]; 97.7% in [5]; 99.5% in assay [6]. The growth is 99.7% in assay [7]; 103% in assay [8]; 111% in assay [9]; 111% in assay [10]; 99.4% in assay [19]; 88.1% in [12]. Further, the growth in [13] was 104%; in assay [15], 103%; in assay [16], 99.9%; in [18], 110%.

As for `O=S(=O)(O)C(C(I)I)S(=O)(=O)O`, the growth was 110% in assay [1]; 118% in [2]; 98.3% in [3]; 113% in assay [4]; 95.7% in assay [5]; 110% in assay [7]. In addition, the growth was 101% in assay [8]; 114% in [9]; 109% in assay [10]; 112% in [19]; 110% in assay [11]; 89.6% in assay [12]. The growth is 111% in [13]; 114% in [14]; 100% in assay [15]; 106% in [16]; 105% in assay [17]; 103% in assay [18].

Turning to `COc1cc2c(c(OC)c1OC)-c1ccc(SC)c(=O)cc1[C@@H](NC1OC(CO)C(O)C(O)C1O)CC2` (some centres not stated), the growth in [1] is 14.8%; in assay [2], 0.658% (active); in assay [3], 24.9%; in [4], 71.5%; in [5], 15.7%; in assay [6], -18.3% (active). Besides, the growth was 43.3% in assay [7]; 22.3% in [8]; 61.1% in [9]; 4.69% (active) in assay [10]; 33.6% in assay [11]; 34.4% in [12]. Moreover, the growth in [13] was 42.1%; in [14], 27.2%; in assay [15], 18.7%; in assay [16], -14.3% (active); in assay [17], 4.92% (active); in assay [18] it was 1.36% (active).

Turning to `CC1CN(CCO)CC(C)O1` (configuration not stated), the growth is 102% in assay [1]; 114% in [2]; 96.5% in assay [3]; 102% in [4]; 104% in assay [5]; 102% in assay [6]. Further, the growth in assay [7] was 94.1%; in assay [9] it was 104%; in assay [10], 133%; in [19], 102%; in assay [11], 93.8%; in assay [12] it was 90.7%. The growth is 106% in assay [13]; 107% in assay [14]; 93.5% in assay [15]; 114% in assay [16]; 100% in assay [17]; 105% in [18].

Consider `O=C(O)Cc1ccc(Cl)cc1`, for which the growth in assay [1] was 112%; in assay [2], 107%; in assay [3] it was 102%; in [4], 108%; in [5] it was 85.7%; in assay [6], 114%. Further, the growth in [7] was 110%; in assay [8], 103%; in assay [9], 132%; in assay [19], 79.2%; in assay [11], 122%; in [12] it was 99.4%. Moreover, the growth in assay [13] is 107%; in [14], 103%; in [16], 95.9%; in assay [17], 132%; in [18] it was 8.9% (active).

For `O=C(O)Cc1ccccn1`, the growth in assay [1] is 99.7%; in [2], 103%; in [4], 101%; in [20] it was 99%; in assay [5], 102%; in assay [6], 104%. The growth was 106% in [7]; 113% in assay [8]; 106% in [9]; 106% in assay [10]; 109% in assay [19]; 112% in assay [11]. In addition, the growth in assay [12] was 95.1%; in assay [13], 105%; in assay [14] it was 105%; in assay [15], 93.9%; in [16] it was 94.4%; in [17] it was 101%. The growth in assay [18] is 89.3%.

For `C=CCc1cc(OC)c(OC)c(OC)c1`, the growth in [1] is 99.1%; in assay [2] it was 98%; in assay [3], 101%; in [4], 103%; in assay [5], 100%; in assay [7] it was 97.4%. Also, the growth in [8] was 102%; in assay [9] it was 115%; in assay [10] it was 108%; in assay [19] it was 111%; in assay [11], 99.5%; in assay [12], 105%. Also, the growth was 108% in assay [14]; 100% in assay [15]; 100% in assay [16]; 104% in assay [17]; 104% in assay [18].
